# From PubChem BioAssay (NCATS)
# Results filed as inconclusive are left out. Values without a mark were called inactive. Active and inactive are the calls of the source. Calls follow the shape of the dose curve; as a rule, active = well fitted cell-killing curve with a large enough effect; inconclusive = small, poorly fitted or top-dose-only effect, or effect the other way; inactive = no such curve, though single readings can be large or run the other way.
# Assay: Quantitative High-Throughput drug screen in 47 multiple myeloma cell lines against the NCATS MIPE library collection: KMM1_JCRB cell viability assay (AID 1918960); also: nearly all actives have a fitted effect of over 30% in size
# Conditions: KMM1 myeloma viability, CellTiter-Glo ATP luminescence, 48 h; series mostly up to 45.8 µM; viability (% of DMSO): at the top concentration
# Excerpt: PI: Beverly A. Mock Ph.D.
# Laboratory of Cancer Biology and Genetics,
# Center for Cancer Research, National Cancer Institute,
# National Institute of Health, Bethesda, Maryland
# Drug resistance and disease progression are common in multiple myeloma (MM) patients, underscoring the need for new therapeutic combinations. […] We hypothesized that effective combinations would reduce MYC expression and enhance p16 activity. […] These preclinical data identify potentially useful drug combinations for evaluation in drug-resistant MM and reveal potential mechanisms of combined drug sensitivity.
# Described herein is the primary MIPE qHTS used to cherrypick compounds. Validated compounds were then further tested for potential synergistic activiy.
# [1] Peat TJ, Gaikwad SM, Dubois W, Gyabaah-Kessie N, Zhang S, Gorjifard S, Phyo Z, Andres M, Hughitt VK, Simpson RM, Miller MA, Girvin AT, Taylor A, Williams D, D'Antonio N, Zhang Y, Rajagopalan A, Flietner E, Wilson K, Zhang X, Shinn P, Klumpp-Thomas C, McKnight C, Itkin Z, Chen L, Kazandijian D, Zhang J, Michalowski AM, Simmons JK, Keats J, Thomas CJ, Mock BA. Drug combinations identified by high-throughput screening promote cell cycle transition and upregulate Smad pathways in myeloma. Cancer Lett. 2023 Aug 1;568:216284. doi: 10.1016/j.canlet.2023.216284. Epub 2023 Jun 24. PMID: 37356470; PMCID: PMC10408729.
# SEQUENCE No. (e.g., 1, 2, 3, etc.); […] (e.g., Cells, Incubation, Reagent, etc.); VALUE and DESCRIPTION.
# 1; Cells; 5 uL; white, solid bottom 1536-well Greiner assay plate.
# 2; Compounds; 23 nL; Kalypsis pin tool (Wako USA) equipped with a 1536-well pin head to transfer to the assay plates.
# 3; Incubation; 48 hours; 37C incubation.
# 4; Reagent;5uL; CellTiter Glo (Promega).
# 5; Detector; 425V; Luminescence; Viewlux PerkinElmer.
# NOTES (numbers refer to Sequence numbers above)
# 1. The cell-based screening methods employed in this study were like those previously published. Briefly, the corresponding myeloma cell lines were screened in 1,536-well plates with 500 cells, 5-uL per well for inhibition of cell viability (assessed by measuring ATP levels with CellTiterGlo).
# 2. NCATS MIPE 4.0 library of approved and investigational drugs were added using the Kalypsis pin tool. Wells treated with DMSO only for 100% viability and media only cells for 0% viability were used as controls.
# 3. The assay plates were covered and incubated for 48 hours in a 37C, 5% CO2 incubator with controlled humidity.
# 4. After 48 hours, CellTilter-GloTM luminescent substrate mix (Promega) reagent was added to the assay plate and plates we incubated for 5 min at room temperature.
# 5. Signal was measured as median relative luminescence units on a ViewLux (PerkinElmer) multiplate reader.
# [1] Heske CM, Davis MI, Baumgart JT, Wilson K, Gormally MV, Chen L, Zhang X, Ceribelli M, Duveau DY, Guha R, Ferrer M, Arnaldez FI, Ji J, Tran HL, Zhang Y, Mendoza A, Helman LJ, Thomas CJ. Matrix Screen Identifies Synergistic Combination of PARP Inhibitors and Nicotinamide Phosphoribosyltransferase (NAMPT) Inhibitors in Ewing Sarcoma. Clin Cancer Res. 2017 Dec 1;23(23):7301-7311. doi: 10.1158/1078-0432.CCR-17-1121. Epub 2017 Sep 12. PMID: 28899971; PMCID: PMC6636827.
# Potency is read from the fitted curve at half-maximal effect.
Structure (SMILES),Potency,viability (% of DMSO) [%]
CN(C)CCN1C(=O)c2cccc3cc(N)cc(c23)C1=O,18700 nM (active),
N#CC(=C(O)c1ccc(Cl)cc1Cl)c1nc2cc(Cl)ccc2c(=O)[nH]1,,115
CC(O)(C#Cc1ccc2c(c1)N(c1nc(N)ncc1Cl)CC2)c1nccs1 (stereo not given),5260 nM (active),
CC(Oc1ccc(O)cc1)(P(=O)(O)O)P(=O)(O)O,,85
CC(=O)C1=C(O)C=C2Oc3c(C(C)=O)c(O)c(C)c(O)c3C2(C)C1=O (stereo not given),,109
CC[C@H]1OC(=O)[C@H](C)[C@@H](O[C@H]2C[C@@](C)(OC)[C@@H](O)[C@H](C)O2)[C@H](C)[C@@H](O[C@@H]2O[C@H](C)C[C@H](N(C)C)[C@@H]2O)[C@](C)(OC)C[C@@H](C)C(=O)[C@H](C)[C@@H](O)[C@]1(C)O,,88.6
Cc1cc(O)c2c(c1)C(=O)c1cccc(O)c1C2=O,,112
CCC(C=C[C@@H]1OC(=O)C=C[C@H]1C)=C[C@H](C)CC=CC(C)=C[C@@H](C)C(=O)[C@@H](C)[C@H](O)[C@@H](C)CC(C)=CC(=O)O,22 nM (active),
O=c1ccn([C@@H]2O[C@H](CO)[C@H](O)[C@@H]2F)c(=O)[nH]1,,124
CO[C@@H]1[C@@H](O)[C@H](O)[C@@H](n2c3c(Cl)cccc3c3c4c(c5c6cccc(Cl)c6[nH]c5c32)C(=O)NC4=O)O[C@@H]1CO,264 nM (active),
CCCNS(=O)(=O)Nc1ncnc(OCCOc2ncc(Br)cn2)c1-c1ccc(Br)cc1,,109
COc1cc(OC)cc(-c2ccc3ncc4ccc(=O)n(-c5ccc(N6CCNCC6)c(C(F)(F)F)c5)c4c3c2)c1,2960 nM (active),
COc1cc2c(cc1OC)[C@@H]1C(=O)c3ccc4c(c3O[C@@H]1CO2)C=CC(C)(C)O4,526 nM (active),
CC(C)[C@H](CO)Nc1nc(Nc2cccc(Cl)c2)c2ncn(C(C)C)c2n1,,111
CC[C@H]1OC(=O)[C@H](C)[C@@H](O[C@H]2C[C@@](C)(OC)[C@@H](O)[C@H](C)O2)[C@H](C)[C@@H](O[C@@H]2O[C@@H](C)C[C@H](N(C)C)[C@@H]2O)[C@](C)(O)C[C@@H](C)C(=O)[C@H](C)[C@@H](O)[C@]1(C)O,,75.4
Oc1ccc(-c2ccc(-c3cc(Nc4cccc(CNC5CC5)c4)n[nH]3)cc2)c(O)c1,743 nM (active),
CN[C@H]1[C@@H](O)[C@@H]2O[C@@H]3O[C@H](C)CC(=O)[C@]3(O)O[C@@H]2[C@@H](NC)[C@H]1O,372 nM (active),
CCN(CC)Cc1ccc2cc(COC(=O)Nc3ccc(C(=O)NO)cc3)ccc2c1,469 nM (active),
C=C1C(=CC=C2CCC[C@]3(C)[C@@H]([C@H](C)CCCC(C)(C)O)CC[C@@H]23)C[C@@H](O)C[C@@H]1O,4690 nM (active),
CC(C)(N)c1ccc(-c2nc3ccccc3nc2-c2ccccc2)cc1,18700 nM (active),

Structure (SMILES),Potency,viability (% of DMSO) [%]
CC(=O)OC[C@@H]1O[C@@H](n2ccc(=O)[nH]c2=O)[C@H](OC(C)=O)[C@H]1OC(C)=O,,92.5
CC[C@]12C=CCN3CC[C@@]4(c5cc([C@@]6(C(=O)OC)C[C@H]7C[C@@H](C(C)(F)F)CN(Cc8c6[nH]c6ccccc86)C7)c(OC)cc5N(C)[C@H]4[C@@](O)(C(=O)OC)[C@H]1OC(C)=O)[C@@H]32,8.3 nM (active),
C=CC(=O)Nc1cccc(Nc2nc(NC3CCC(N(C)C)CC3)nc3c2ncn3C(C)C)c1 (stereo not given),13.2 nM (active),
Cc1cnc(NC(=O)Nc2cc(Br)c(C)cc2OC[C@@H]2CNCCO2)cn1,743 nM (active),
CCOc1cc2ncc(C#N)c(Nc3ccc(OCc4ccccn4)c(Cl)c3)c2cc1NC(=O)C=CCN(C)C,935 nM (active),
COc1cc([C@@H]2c3cc4c(cc3[C@@H](O[C@@H]3O[C@@H]5CO[C@@H](c6cccs6)O[C@@H]5[C@H](O)[C@@H]3O)[C@H]3COC(=O)[C@H]23)OCO4)cc(OC)c1O,743 nM (active),
C=C(C)[C@@H]1CC[C@]2(C)CC[C@]3(C)[C@H](CC[C@@H]4[C@@]5(C)CC[C@H](O)C(C)(C)[C@H]5CC[C@]43C)[C@@H]12,,115
Cn1cc(C2=C(c3c4n(c5ccccc35)CCC(CN)C4)C(=O)NC2=O)c2ccccc21 (stereo not given),13200 nM (active),
C#Cc1cccc(Nc2ncnc3cc(OCCOC)c(OCCO)cc23)c1,4690 nM (active),
COc1ccc(C(C)=O)c(O)c1,,108
CN(C)c1ccc2cc(C(=O)N[C@@H](CCCN=C(N)CCl)C(=O)NCc3ccccc3)ccc2c1,1320 nM (active),
Cc1noc(-c2ccc(CSCCC(=O)O)cc2)c1NC(=O)OC(C)c1ccccc1Cl (stereo not given),,57.3
CN[C@H](CC(C)C)C(=O)N[C@H]1C(=O)N[C@@H](CC(N)=O)C(=O)N[C@@H]2C(=O)N[C@H]3C(=O)N[C@H](C(=O)N[C@H](C(=O)O)c4cc(O)cc(O)c4-c4cc3ccc4O)[C@H](O)c3ccc(c(Cl)c3)Oc3cc2cc(c3O[C@@H]2O[C@H](CO)[C@@H](O)[C@H](O)[C@@H]2O[C@H]2C[C@](C)(N)[C@H](O)[C@H](C)O2)Oc2ccc(cc2Cl)[C@H]1O,,98.1
COC1=C(OC)C(=O)C(CC=C(C)CCC=C(C)CCC=C(C)CCC=C(C)CCC=C(C)CCC=C(C)CCC=C(C)CCC=C(C)CCC=C(C)CCC=C(C)C)=C(C)C1=O,,98.4
CCCCCN=C(N)NN=Cc1c[nH]c2ccc(OC)cc12,3320 nM (active),
C=CCNc1c(O)cc2c(O)c1C[C@@H](C)C[C@H](OC)[C@@H](O)[C@@H](C)C=C(C)[C@H](OC(N)=O)[C@@H](OC)C=CC=C(C)C(=O)N2,372 nM (active),
CC(C)OC(=O)[C@H](C)N[P@](=O)(OC[C@H]1O[C@@H](n2ccc(=O)[nH]c2=O)[C@](C)(F)[C@H]1O)Oc1ccccc1,,99.6
O=C(C=CC#Cc1cccc(NS(=O)(=O)c2ccccc2)c1)NO,526 nM (active),
CC(=O)O[C@@]12CO[C@H]1C[C@H](O)[C@@]1(C)C(=O)[C@H](O)C3=C(C)[C@@H](OC(=O)C(O)[C@@H](NC(=O)OC(C)(C)C)c4ccccc4)C[C@@](O)([C@@H](OC(=O)c4ccccc4)[C@@H]21)C3(C)C (stereo not given in full),,17.3
Nc1nc(=O)n([C@H]2CSC(CO)O2)cc1F (stereo not given in full),,92.6
